This is a sample that favours compounds with a hit; in the whole collection about 1% have one here.
HSV replic up – enhancers of HSV replication in host cells, fold increase, host cell viability | HSV replication augmentation in cells | maximum fold increase | 220,000 tested, 0.005% active | AID 1956, 2009; in the data active = maximum fold increase above about 1.5; tested in PC3 cells
Hsp70 act – Hsp70 transcriptional activators, primary screen, cell-based, HeLa, Hsp70 promoter luciferase, luminescence, 10 µM; HeLa Hsp70 promoter luciferase reporter; scaled: vehicle 0, proteasome-inhibitor control 100%; activation, % at 10 µM; 200,000 tested, 0.04% active; AID 1203, 2008;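 active = activation above the mean across all tested compounds plus 3 SD, cutoff set per campaign, cut at about 5.5% in these data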;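 note: 100% = MG132 at 30 µM as the positive control and 0% = DMSO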
S1P4 ag – S1P4 receptor agonists, primary screen, cell-based; Sphingosine 1-phosphate receptor 4 (Homo sapiens), O95977; S1P4-expressing cell line, agonist reporter assay; activation, % at 4.98 µM; 220,000 tested, 0.35% active; AID 1509, 2009; in the data active = activation above about 11%;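 note: 0% = DMSO vehicle and 100% = reference agonist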
S1P4 antag – S1P4 receptor antagonists, primary screen, cell-based; AID 1510, 2009; inhibition, % at 4.98 µM; 220,000 tested, 0.26% active; S1P4-expressing cells, antagonist mode, reporter read-out; in the data active = inhibition above about 29%;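 note: 0% = wells stimulated with agonist and 100% = vehicle wells without agonist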
zVAD death inh – inhibitors of zVAD-triggered necroptosis, primary screen, L929 cells. L929 zVAD necroptosis rescue, ATP luminescence, 24 h; with zVAD 60 µM. viability rescue, % at 10 µM. 220,000 tested, 0.38% active;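 active = activation, scaled between plate controls, above about 75%, limit read from the data; inactive = activation under that limit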;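 note: 0% = zVAD with DMSO and 100% = DMSO alone without zVAD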
TNF death inh – inhibitors of TNF-alpha triggered necroptosis, primary screen, cell-based, Jurkat FADD-/-, single concentration; activation (protection from cell death), % at 10 µM; 220,000 tested, 0.068% active; Jurkat FADD-/- TNF necroptosis rescue, ATP luminescence, 24 h; 0 = TNF only, 100 = no-TNF cells;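 active = activation, meaning protection from cell death, of at least 50% relative to plate controls; inactive = activation below 50%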;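 note: necroptosis triggered by 40 ng/mL TNF-alpha added together with compound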
S1P4 antag conf – S1P4 receptor antagonists, human, confirmation, cell-based | inhibition, % at 4.98 µM | shares compounds with S1P4 antag | 520 tested, 71% active | S1P4-expressing cell line, antagonist mode, reporter read-out; in the data active = inhibition above about 30%
S1P1 antag – S1P1 receptor antagonists, human, counter-screen for S1P4 antagonist project, cell-based. shares compounds with S1P4 antag. cell-based S1P1 antagonist counterscreen, inhibition. inhibition, % at 4.98 µM. 520 tested, 37% active. AID 1564, 2009; in the data active = inhibition above about 40%;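 note: receptor stimulated with S1P near its EC80; 0% = agonist stimulated wells and 100% = vehicle only wells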
Target sequence (P21453 whole entry, looked up): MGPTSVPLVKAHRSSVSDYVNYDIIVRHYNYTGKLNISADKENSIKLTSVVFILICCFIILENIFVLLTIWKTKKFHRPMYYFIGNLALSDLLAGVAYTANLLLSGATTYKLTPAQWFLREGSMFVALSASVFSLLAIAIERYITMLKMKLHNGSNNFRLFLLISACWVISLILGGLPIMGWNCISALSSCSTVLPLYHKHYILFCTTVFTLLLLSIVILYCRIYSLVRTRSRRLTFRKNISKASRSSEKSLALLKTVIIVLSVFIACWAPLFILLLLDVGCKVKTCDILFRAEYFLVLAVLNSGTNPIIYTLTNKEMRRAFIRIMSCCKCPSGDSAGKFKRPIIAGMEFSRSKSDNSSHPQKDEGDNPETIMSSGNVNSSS
Active calls of the source: *; i = inactive; / = no result given.

SMILES | HSV replic up | Hsp70 act | S1P4 ag | S1P4 antag | zVAD death inh | TNF death inh | S1P4 antag conf | S1P1 antag
CCC(C)C(=O)N1CCc2cc(-c3csc(N)n3)ccc21 (stereo not drawn) | i | 0 | -1 | 41* | 0 | -7 | 5 | 52*
CC(C)(C)C(=O)Cn1ncc(Br)c(Br)c1=O | i | 0 | -4 | 64* | 62 | -15 | 93* | 34
O=C(O)c1ccc2c(=O)n3c(nc2c1)/C(=C/c1cccc(Cl)c1Cl)CCCC3 | i | 0 | 0 | 1 | 0 | 2 | / | /
CCN1/C(=C2\C(=O)N(C)C(=S)N2C)C=Cc2cc(C)ccc21 | i | 0 | 0 | -14 | 0 | -7 | / | /
Cc1ccc(-n2ncc(Br)c(Br)c2=O)cc1 | i | 5 | 2 | 103* | -4 | -16 | 117* | 37
O=C(CSCCO)Nc1cccc(C(F)(F)F)c1 | i | 0 | 1 | 36* | 0 | 1 | 4 | 3
Cc1ccc(NC(=O)CN(C)C(=O)c2nn(C)c(=O)c3ccccc23)cc1 | i | / | 0 | 3 | 0 | -2 | / | /
O=C(Nc1ccc(Cl)cc1)/C(=C/c1cccc(O)c1)c1nc2ccccc2s1 | i | 0 | 0 | 38* | 18 | -10 | 99* | 62*
O=c1/c(=C/c2ccc([N+](=O)[O-])cc2)sc2n1CCCN=2 | i | 0 | 0 | 34* | 0 | -3 | 22 | 31
O=[N+]([O-])c1cnc(Sc2ccncn2)s1 | i | / | 1 | 35* | -4 | -32 | 116* | 112*
COc1ccc(C(=O)OCC(=O)NC(=O)NC2CCCC2)c(OC)c1 | i | 0 | 1 | -20 | 12 | 0 | / | /
CSc1ccccc1NC(=O)C(=O)c1c[nH]c2ccccc12 | i | 0 | 6 | 45* | 0 | 2 | 5 | 47*
Cc1cc2cc(CCNC(=O)c3cccs3)c(=O)[nH]c2cc1C | / | 1 | 0 | -13 | / | -4 | / | /
CN(C)/C=C/C(=O)c1cnc(-c2ccccc2)s1 | i | 0 | 1 | 38* | 12 | 1 | -5 | 1
CCCCCOCC1CC(C/C(C)=N/NC(N)=O)(C(=O)OCC)C(=O)O1 (stereo not drawn) | i | / | 2 | -6 | 0 | 0 | / | /
Cc1c(CCO)c(=O)[nH]n1C(=O)c1ccc(F)cc1 | i | 0 | 1 | 3 | 0 | -2 | / | /
COCCOC(=O)C1=C(C)N=C2SCCC(=O)N2C1c1ccc(OC(=O)c2ccco2)cc1 (stereo not drawn) | i | 0 | 1 | 35* | 1 | 0 | 54* | 52*
O=C(OCCCN=C1NS(=O)(=O)c2ccccc21)c1ccc([N+](=O)[O-])cc1 | i | 0 | 1 | -13 | 0 | 1 | / | /
COC(=O)/C=C/c1ccc(OC(=O)OC)c(OC(=O)OC)c1 | i | 0 | 0 | 1 | 13 | 1 | / | /
Nn1c(SCc2cc([N+](=O)[O-])cc3c2OCOC3)nnc1-c1cccnc1 | i | 0 | -1 | -17 | 5 | 1 | / | /
Cn1cccc1C(=O)NC(=O)COC(=O)C12CC3CC(CC(O)(C3)C1)C2 | i | 0 | -3 | 33* | 0 | 0 | 3 | 5
COc1ccc(C(=O)c2c(C)c3cc(C)ccc3n2CC(O)CN2CCOCC2)cc1 (stereo not drawn) | i | 0 | -1 | -4 | 2 | 10 | / | /
Cc1cccc2cc3c(nc12)SC(=NCC1CCCO1)N(Cc1ccco1)C3 (stereo not drawn) | i | 0 | 2 | 56* | 0 | -8 | 22 | 47*
O=C(NC(Nc1nc2ccc([N+](=O)[O-])cc2s1)(C(F)(F)F)C(F)(F)F)c1ccccc1Cl | i | 0 | -1 | 43* | 4 | -11 | 64* | -2
CC(NC(=O)c1ccc(Br)s1)c1ccncc1 (stereo not drawn) | i | 0 | 1 | -8 | 1 | 1 | / | /
COc1ccc(N=Nc2n(C)c3ccccc3[n+]2C)cc1 | i | / | -1 | 30* | -3 | -25 | 0 | 35
